The target of assay [1] is Tyrosine-protein kinase CSK (Homo sapiens) (UniProt P41240). The conditions noted are these: at 1 µM.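 Note: each value is an averaged inhibition reading.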
Assay [2] addresses T1, Discoidin domain-containing receptor 2 (Homo sapiens) (UniProt Q16832).
T1 sequence (whole entry): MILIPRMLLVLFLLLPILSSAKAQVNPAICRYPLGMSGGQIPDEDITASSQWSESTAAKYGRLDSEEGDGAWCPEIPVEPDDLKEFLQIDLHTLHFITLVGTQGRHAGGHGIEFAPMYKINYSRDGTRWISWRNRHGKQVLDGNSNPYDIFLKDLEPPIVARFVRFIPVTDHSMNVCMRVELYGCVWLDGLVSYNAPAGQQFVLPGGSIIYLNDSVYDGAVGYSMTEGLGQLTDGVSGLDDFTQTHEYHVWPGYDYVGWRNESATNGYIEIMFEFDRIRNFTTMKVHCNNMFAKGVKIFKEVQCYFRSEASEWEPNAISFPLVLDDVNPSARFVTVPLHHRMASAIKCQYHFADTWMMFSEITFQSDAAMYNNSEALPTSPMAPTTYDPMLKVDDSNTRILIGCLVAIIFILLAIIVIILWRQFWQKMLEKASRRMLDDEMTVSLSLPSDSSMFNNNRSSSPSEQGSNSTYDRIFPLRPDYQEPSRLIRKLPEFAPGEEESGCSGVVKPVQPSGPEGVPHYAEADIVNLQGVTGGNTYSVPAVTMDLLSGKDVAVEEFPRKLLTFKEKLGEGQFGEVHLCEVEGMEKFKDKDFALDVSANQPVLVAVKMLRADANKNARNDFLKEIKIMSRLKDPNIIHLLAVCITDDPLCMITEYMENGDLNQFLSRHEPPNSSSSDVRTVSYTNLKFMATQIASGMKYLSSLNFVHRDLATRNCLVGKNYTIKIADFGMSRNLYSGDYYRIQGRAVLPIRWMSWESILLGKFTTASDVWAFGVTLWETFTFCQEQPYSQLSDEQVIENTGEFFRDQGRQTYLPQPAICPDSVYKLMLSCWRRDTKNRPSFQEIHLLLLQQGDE
As to conditions: at 0.1 µM.

Assay [3] deals with T1, Discoidin domain-containing receptor 2 (Homo sapiens). As to conditions: at 1 µM.
Assay [4] addresses Epidermal growth factor receptor (Homo sapiens) (UniProt P00533). As to conditions: at 0.1 µM.
Assay [5] shares this target. The conditions noted are these: at 1 µM.
Assay [6] concerns Epidermal growth factor receptor (Homo sapiens), P00533 [L858R]. As to conditions: at 0.1 µM.
Epidermal growth factor receptor (Homo sapiens), P00533 [L858R], sequence (P00533 whole entry L858R): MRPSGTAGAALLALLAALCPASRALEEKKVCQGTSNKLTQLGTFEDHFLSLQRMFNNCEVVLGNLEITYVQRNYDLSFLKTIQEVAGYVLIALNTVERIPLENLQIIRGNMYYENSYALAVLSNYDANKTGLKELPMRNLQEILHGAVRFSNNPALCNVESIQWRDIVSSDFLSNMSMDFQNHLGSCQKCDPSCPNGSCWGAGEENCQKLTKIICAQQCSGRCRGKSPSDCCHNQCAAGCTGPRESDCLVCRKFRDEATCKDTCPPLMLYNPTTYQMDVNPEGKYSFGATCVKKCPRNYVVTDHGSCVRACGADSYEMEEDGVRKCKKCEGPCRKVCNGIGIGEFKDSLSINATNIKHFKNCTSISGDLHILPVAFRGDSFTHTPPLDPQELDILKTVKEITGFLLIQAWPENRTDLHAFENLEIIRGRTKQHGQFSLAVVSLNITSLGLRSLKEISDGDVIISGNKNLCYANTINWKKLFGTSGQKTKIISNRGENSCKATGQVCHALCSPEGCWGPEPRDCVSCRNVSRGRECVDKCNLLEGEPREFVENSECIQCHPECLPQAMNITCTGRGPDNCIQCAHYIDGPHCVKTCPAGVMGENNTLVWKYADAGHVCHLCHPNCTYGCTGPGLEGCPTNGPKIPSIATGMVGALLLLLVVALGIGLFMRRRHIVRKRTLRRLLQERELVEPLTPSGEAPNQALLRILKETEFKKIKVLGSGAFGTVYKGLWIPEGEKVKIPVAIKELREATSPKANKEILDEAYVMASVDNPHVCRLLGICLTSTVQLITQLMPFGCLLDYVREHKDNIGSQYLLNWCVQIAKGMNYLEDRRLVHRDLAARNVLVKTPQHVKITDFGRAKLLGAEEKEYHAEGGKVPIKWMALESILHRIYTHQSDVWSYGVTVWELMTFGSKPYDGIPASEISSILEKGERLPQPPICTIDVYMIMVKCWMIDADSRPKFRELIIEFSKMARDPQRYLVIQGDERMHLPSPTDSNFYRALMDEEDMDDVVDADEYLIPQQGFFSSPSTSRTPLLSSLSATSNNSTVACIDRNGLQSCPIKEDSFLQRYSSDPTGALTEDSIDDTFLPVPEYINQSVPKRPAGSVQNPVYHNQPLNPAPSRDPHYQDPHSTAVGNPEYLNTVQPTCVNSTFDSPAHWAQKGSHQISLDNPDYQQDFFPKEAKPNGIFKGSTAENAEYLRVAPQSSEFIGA
Assay [7] has the same test system. As to conditions: at 1 µM.
The test system of assay [8] is Epidermal growth factor receptor (Homo sapiens), P00533 [L861Q]. As to conditions: at 0.1 µM.
Epidermal growth factor receptor (Homo sapiens), P00533 [L861Q], sequence (P00533 whole entry L861Q): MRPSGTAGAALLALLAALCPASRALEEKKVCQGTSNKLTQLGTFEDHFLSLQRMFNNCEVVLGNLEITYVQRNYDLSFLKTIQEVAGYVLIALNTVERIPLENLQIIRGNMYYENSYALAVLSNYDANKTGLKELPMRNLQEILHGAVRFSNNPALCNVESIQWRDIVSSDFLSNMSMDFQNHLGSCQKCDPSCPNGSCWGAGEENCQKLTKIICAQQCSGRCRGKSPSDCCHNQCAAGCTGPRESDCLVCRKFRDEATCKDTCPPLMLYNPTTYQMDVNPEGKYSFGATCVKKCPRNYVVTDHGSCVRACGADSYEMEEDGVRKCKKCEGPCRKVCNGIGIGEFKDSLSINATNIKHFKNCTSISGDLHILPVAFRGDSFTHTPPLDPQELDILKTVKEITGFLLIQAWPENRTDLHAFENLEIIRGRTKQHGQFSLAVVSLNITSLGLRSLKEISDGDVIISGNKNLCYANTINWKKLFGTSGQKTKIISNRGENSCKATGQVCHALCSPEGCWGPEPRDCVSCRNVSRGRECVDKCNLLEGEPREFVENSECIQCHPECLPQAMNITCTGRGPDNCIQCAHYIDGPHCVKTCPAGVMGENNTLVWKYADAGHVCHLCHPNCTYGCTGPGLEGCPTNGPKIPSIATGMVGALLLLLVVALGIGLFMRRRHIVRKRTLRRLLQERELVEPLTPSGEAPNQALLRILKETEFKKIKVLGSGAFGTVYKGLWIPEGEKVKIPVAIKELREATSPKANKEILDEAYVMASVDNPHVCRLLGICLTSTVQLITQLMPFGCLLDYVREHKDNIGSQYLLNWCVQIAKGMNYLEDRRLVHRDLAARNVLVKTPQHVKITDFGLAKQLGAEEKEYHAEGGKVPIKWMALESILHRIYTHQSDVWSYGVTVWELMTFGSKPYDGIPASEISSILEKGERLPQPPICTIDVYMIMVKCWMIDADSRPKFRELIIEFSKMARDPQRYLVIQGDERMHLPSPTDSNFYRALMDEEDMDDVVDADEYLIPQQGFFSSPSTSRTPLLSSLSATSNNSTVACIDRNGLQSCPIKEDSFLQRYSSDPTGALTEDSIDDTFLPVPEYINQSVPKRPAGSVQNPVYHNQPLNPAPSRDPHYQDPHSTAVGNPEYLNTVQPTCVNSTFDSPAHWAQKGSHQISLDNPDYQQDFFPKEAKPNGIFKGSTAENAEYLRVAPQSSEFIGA
Assay [9] shares this test system. The conditions noted are these: at 1 µM.
Assay [10] has as its system Epidermal growth factor receptor (Homo sapiens), P00533 [T790M]. The conditions noted are these: at 0.1 µM.
The test system is the same in assay [11]. The conditions noted are these: at 1 µM.
The subject of assay [12] is Epidermal growth factor receptor (Homo sapiens), P00533 [L858R,T790M]. The conditions noted are these: at 0.1 µM.
The test system is the same in assay [13]. The conditions noted are these: at 1 µM.
Assay [14] has as its target Ephrin type-A receptor 2 (Homo sapiens) (UniProt P29317). The conditions noted are these: at 0.1 µM.
For assay [15] the target is unchanged. The conditions noted are these: at 1 µM.
The target in assay [16] is T2, Ephrin type-A receptor 3 (Homo sapiens) (UniProt P29320).
T2 sequence (whole entry): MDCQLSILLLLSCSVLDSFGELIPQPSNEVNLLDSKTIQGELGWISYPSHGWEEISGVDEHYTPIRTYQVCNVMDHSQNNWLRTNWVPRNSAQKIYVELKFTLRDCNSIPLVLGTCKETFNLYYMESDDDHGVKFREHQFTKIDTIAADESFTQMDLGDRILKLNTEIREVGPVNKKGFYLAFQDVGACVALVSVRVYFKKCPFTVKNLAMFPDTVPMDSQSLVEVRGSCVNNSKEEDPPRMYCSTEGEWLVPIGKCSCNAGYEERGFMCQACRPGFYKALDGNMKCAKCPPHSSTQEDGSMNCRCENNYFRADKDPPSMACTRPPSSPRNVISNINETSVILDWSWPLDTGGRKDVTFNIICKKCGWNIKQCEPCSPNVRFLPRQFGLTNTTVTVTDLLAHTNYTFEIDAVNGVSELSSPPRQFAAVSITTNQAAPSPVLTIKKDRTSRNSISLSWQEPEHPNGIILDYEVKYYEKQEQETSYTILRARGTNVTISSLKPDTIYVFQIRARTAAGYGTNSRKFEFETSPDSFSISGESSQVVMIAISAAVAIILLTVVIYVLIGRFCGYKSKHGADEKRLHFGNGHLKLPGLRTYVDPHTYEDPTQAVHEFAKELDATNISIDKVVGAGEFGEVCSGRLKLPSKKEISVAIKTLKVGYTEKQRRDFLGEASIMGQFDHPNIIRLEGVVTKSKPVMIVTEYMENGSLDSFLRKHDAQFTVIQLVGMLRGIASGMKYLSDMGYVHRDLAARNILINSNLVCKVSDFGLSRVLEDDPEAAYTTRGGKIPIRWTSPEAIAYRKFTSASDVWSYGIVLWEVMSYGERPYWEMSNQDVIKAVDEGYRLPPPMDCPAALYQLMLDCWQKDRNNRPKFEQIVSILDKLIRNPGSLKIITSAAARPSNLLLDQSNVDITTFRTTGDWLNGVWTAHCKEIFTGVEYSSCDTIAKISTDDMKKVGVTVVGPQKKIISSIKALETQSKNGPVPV
The conditions noted are these: at 0.1 µM.

For assay [17], the target named is T2, Ephrin type-A receptor 3 (Homo sapiens). As to conditions: at 1 µM.
Assay [18] deals with Ephrin type-A receptor 4 (Homo sapiens) (UniProt P54764). The conditions noted are these: at 0.1 µM.
For assay [19] the target is unchanged. The conditions noted are these: at 1 µM.
For assay [20], the target named is T3, Ephrin type-B receptor 2 (Homo sapiens) (UniProt P29323).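 Note: reported as mean inhibition of EPHB2, from the GSK PKIS dataset.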
T3 sequence (whole entry): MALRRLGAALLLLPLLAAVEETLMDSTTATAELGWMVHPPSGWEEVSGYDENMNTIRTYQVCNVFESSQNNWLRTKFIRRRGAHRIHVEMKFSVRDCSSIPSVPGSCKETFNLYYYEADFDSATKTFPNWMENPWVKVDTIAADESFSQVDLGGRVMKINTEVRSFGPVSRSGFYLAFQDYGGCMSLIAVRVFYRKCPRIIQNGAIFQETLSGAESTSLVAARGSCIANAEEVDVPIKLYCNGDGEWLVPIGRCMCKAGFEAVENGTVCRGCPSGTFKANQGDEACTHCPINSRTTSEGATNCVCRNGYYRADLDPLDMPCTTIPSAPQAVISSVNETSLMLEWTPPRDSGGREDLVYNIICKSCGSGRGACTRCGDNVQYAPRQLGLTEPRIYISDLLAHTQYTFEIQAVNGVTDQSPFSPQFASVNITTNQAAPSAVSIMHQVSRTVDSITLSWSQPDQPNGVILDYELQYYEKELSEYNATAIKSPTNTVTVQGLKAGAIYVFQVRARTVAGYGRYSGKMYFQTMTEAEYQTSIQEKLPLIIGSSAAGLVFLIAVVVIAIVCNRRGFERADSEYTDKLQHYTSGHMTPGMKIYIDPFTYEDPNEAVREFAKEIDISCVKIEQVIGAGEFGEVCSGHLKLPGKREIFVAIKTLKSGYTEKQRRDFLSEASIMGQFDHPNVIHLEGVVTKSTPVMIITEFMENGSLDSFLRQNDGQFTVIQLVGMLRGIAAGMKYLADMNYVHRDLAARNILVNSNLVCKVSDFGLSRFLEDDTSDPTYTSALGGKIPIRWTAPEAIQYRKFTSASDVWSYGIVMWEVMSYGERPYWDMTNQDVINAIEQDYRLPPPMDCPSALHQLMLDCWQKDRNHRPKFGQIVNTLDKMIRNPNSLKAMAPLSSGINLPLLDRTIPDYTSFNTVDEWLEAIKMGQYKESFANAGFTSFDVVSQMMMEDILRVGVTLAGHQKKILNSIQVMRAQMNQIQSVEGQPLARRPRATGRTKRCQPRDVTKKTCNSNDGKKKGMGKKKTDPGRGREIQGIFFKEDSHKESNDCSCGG
As to conditions: at 0.1 µM.

Epidermal growth factor receptor (Homo sapiens), P00533 [T790M], sequence (P00533 whole entry T790M): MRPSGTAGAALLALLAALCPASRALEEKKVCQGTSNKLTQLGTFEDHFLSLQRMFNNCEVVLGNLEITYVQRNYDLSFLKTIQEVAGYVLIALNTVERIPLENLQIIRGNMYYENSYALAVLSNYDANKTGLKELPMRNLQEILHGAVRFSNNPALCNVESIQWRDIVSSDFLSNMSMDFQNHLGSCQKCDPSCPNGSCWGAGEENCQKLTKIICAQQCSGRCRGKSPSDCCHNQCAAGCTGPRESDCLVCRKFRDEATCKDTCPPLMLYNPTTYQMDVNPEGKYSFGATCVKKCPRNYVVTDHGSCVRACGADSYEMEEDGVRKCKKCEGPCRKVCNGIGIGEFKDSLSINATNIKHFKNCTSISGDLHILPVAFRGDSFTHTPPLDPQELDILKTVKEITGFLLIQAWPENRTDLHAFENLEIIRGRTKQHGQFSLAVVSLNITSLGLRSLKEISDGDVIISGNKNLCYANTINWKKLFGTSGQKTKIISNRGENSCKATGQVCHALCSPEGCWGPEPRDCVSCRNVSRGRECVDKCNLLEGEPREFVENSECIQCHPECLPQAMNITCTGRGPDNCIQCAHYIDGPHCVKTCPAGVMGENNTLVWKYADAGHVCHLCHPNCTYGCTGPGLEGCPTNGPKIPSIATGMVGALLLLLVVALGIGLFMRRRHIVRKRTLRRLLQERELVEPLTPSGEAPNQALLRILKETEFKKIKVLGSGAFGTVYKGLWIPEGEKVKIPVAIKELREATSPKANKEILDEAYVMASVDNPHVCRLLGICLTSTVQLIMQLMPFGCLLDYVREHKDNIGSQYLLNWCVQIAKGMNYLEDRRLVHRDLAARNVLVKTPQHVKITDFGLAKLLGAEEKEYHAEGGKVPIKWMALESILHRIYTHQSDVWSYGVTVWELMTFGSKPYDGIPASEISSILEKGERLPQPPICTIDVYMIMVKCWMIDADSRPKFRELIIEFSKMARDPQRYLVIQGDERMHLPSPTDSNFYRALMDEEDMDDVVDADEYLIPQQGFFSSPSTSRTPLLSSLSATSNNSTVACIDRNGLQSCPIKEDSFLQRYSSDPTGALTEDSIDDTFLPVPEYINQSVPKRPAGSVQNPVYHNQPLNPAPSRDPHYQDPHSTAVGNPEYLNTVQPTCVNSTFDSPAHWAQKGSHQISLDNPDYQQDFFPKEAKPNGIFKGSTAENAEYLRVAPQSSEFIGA
Ephrin type-A receptor 2 (Homo sapiens), sequence (P29317 whole entry): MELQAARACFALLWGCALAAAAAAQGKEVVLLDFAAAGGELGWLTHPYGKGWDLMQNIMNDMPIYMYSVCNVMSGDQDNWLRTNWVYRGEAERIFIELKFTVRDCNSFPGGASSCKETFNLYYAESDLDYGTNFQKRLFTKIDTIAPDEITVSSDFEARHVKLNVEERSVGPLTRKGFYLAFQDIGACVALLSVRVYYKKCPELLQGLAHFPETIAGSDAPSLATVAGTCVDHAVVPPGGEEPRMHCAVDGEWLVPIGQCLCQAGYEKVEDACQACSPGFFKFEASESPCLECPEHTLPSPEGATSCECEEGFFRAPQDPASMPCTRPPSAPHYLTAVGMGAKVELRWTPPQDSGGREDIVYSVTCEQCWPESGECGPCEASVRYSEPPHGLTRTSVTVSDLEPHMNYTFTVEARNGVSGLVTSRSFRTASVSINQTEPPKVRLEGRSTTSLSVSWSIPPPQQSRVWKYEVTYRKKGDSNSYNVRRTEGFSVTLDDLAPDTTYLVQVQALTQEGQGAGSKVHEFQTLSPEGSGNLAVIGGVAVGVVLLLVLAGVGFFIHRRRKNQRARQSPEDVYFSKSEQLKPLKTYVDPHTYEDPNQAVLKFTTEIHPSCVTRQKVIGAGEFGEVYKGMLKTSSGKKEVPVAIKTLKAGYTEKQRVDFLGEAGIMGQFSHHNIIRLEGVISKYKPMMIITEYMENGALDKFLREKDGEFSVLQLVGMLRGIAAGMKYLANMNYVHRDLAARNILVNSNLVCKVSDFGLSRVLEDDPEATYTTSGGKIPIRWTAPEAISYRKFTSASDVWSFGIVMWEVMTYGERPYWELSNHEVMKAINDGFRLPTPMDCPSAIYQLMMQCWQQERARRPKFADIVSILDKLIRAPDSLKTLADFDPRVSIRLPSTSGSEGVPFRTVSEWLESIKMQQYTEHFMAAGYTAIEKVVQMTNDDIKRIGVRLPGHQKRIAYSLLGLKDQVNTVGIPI
Tyrosine-protein kinase CSK (Homo sapiens), sequence (P41240 2-450 limits assumed): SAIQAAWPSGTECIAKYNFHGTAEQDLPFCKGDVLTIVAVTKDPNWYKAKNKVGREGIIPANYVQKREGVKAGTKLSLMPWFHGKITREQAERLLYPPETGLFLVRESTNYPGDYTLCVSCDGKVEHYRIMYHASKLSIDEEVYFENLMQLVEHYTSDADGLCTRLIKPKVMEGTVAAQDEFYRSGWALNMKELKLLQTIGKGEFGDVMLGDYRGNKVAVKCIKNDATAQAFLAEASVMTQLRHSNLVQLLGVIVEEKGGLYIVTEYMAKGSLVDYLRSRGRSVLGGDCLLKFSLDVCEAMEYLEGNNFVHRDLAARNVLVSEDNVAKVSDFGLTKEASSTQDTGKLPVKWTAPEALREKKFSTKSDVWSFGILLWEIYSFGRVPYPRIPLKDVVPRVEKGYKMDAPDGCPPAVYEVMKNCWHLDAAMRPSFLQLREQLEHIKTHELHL

For `COc1cc2ncn(-c3cc(OCc4ccccc4C(F)(F)F)c(C(C)=O)s3)c2cc1OC`, the inhibition is 3.13% in assay [1]; 3.54% in [2]; 5.22% in assay [3]; -0.8% in assay [4]; 1.81% in [5]; -2.47% in assay [6]. For the same compound, the inhibition in assay [7] is 3.36%; in [8], 1.73%; in assay [9], 0.09%; in [10] it was 2.46%; in assay [11], 0.97%; in assay [12], -1.84%. Besides, the inhibition in assay [13] amounted to 0.68%; in assay [14], 1.98%; in assay [15] it was 2.23%; in [16], 1.78%; in [17], 4.66%; in assay [18], 5.55%. The inhibition was found to be 10.6% in assay [19] and 5.43% in assay [20].

Consider `C[C@@H](Oc1cc(-n2cnc3ccc(OCC4CCN(C)CC4)cc32)sc1C(N)=O)c1ccccc1Cl`, for which the inhibition in assay [1] was determined as 3.59%; in assay [2], 2.64%; in assay [3] it was 8.53%; in assay [4] it was 3.04%; in assay [5] it was 3.73%; in assay [6], 4.5%. The inhibition is 19.8% in assay [7]; 1.43% in assay [8]; 5.89% in assay [9]; 1.15% in [10]; 3.47% in assay [11]; -2.11% in assay [12]. The inhibition in assay [13] turned out to be 7.41%; in assay [14], 1.42%; in [15], 1.71%; in assay [16], 3.99%; in [17], 4.27%; in assay [18], 8.9%. Besides, the results for the inhibition in assay [19] and in assay [20] were 11.6% and 9.82%, respectively.

For the compound `Cc1ccc(NC(=O)c2ccoc2)cc1-c1ccc(C(=O)NCC2CC2)cc1`, the inhibition in [1] was 0.18%; in [2] it was 1.48%; in [3], 2.43%; in [4], 3.14%; in [5], 6.36%; in assay [6] it was 3.23%. Besides, the inhibition in assay [7] is 1%; in assay [8], 0.74%; in assay [9], 0.37%; in assay [10], 1.63%; in assay [11] it was 0.9%; in assay [12], 2.36%. Further, the inhibition in assay [13] was 1.46%; in assay [14], 0.92%; in [15], -0.44%; in assay [16], 1.99%; in [17], 2.02%; in assay [18], 5.05%. For the same compound, the inhibition came out at 6.13% in assay [19] and 2.46% in assay [20].

Consider `CCN(CC)Cc1ccc(Nc2nccc(-c3cnn4ncccc34)n2)cc1`, for which the inhibition in assay [1] is 8.18%; in assay [2], 1.64%; in assay [3] it was 4.24%; in assay [4] it was -1.99%; in [5], -1.76%; in assay [6] it was -0.85%. Also, the inhibition was -1.39% in [7]; 1.51% in [8]; 1.54% in assay [9]; 0.54% in assay [10]; 1.33% in assay [11]; 0.05% in [12]. For the same compound, the inhibition was 4.64% in assay [13]; -3.31% in [14]; -5.2% in assay [15]; -1.76% in assay [16]; 0.69% in [17]; 6.79% in assay [18]. For the same compound, the inhibition was 15.2% in assay [19] and 8.25% in assay [20].

On to `COc1cc(N2CCN(C(C)C)CC2)ccc1Nc1nc(Nc2ccc(F)cc2C(=O)NC[C@@H](O)CO)c2cc[nH]c2n1`, for which the inhibition was 6.92% in assay [1]; 0.31% in assay [2]; 1.21% in assay [3]; -0.53% in [4]; 0.84% in [5]; 0.89% in assay [6]. For the same compound, the inhibition was found to be 11.2% in [7]; 5.68% in assay [8]; 8.58% in assay [9]; 4.54% in [10]; 25.8% in [11]; 11.9% in [12]. The inhibition in [13] is 60.2%; in [14], -2.5%; in assay [15], -3.57%; in assay [16], 0.19%; in assay [17], -0.58%; in assay [18] it was 9.3%. The inhibition was 12.5% in assay [19] and 3.1% in [20].

Regarding `Fc1ccc(-c2ncn(C3CCNCC3)c2-c2ccnc(Oc3ccc(F)c(F)c3)n2)cc1`, the inhibition is 2.38% in assay [1]; 1.67% in [2]; 2.09% in assay [3]; -3.12% in assay [4]; -0.79% in [5]; 1.05% in assay [6]. Also, the inhibition was determined as 7.57% in assay [7]; 3.65% in assay [8]; 4.21% in assay [9]; 1.53% in [10]; 1.67% in assay [11]; 2.65% in [12]. The inhibition is 1.47% in assay [13]; -2.47% in assay [14]; -2.72% in [15]; -1.56% in [16]; 0.81% in assay [17]; 6.95% in assay [18]. The inhibition stood at 9.68% in assay [19] and 6.59% in assay [20].

Consider `c1ccc(-c2n[nH]cc2-c2ccnc(-c3ccc(OCCN4CCOCC4)cc3)c2)nc1`, for which the inhibition in assay [1] is -4.36%; in assay [2], 7.59%; in assay [3], 7.75%; in assay [4], 3.33%; in assay [5] it was 6.67%; in assay [6], -2.03%. Also, the inhibition in assay [7] is -1.71%; in [8], -0.15%; in assay [9], -2.39%; in assay [10], -0.02%; in assay [11] it was -0.63%; in assay [12], 1.82%. In addition, the inhibition in assay [13] was -2.02%; in assay [14], 4.75%; in [15], 2.42%; in [16], -1.39%; in [17], -0.22%; in assay [18] it was -5.11%. The inhibition is -9.05% in assay [19] and 0.38% in assay [20].

The record behind these values is ChEMBL document CHEMBL1961873, “Compounds: GSK PKIS; Assays: Nanosyn kinase panel” (2012).
